# PubChem BioAssay AID2284132 (EPA ToxCast)
# Inconclusive results are not listed. The source made the active and inactive calls. Rule for the calls: active = hit-call score of the fitted dose curve at least 0.9, where 1 is the maximum; inconclusive = response in the unintended direction; inactive = score below 0.9.
# Molecular target: human SGK1 AGC Kinase, SGK1 (gene 6446) (UniProt O00141)
# Experiment: ERF_FR_ENZ_hSGK1: Eurofins (ERF) Enzymatic Radiometric [Km ATP] KinaseProfiler LeadHunter Assay for human SGK1 AGC Kinase
# Procedure: ERF_FR_ENZ_hSGK1 is a biochemical, single-readout assay that uses extracted gene-proteins in a cell-free assay. Measurements were taken 0.5 hour after chemical dosing in a 96-well plate. See SGK1 Human AGC Kinase Enzymatic LANCE Assay [Km ATP], Cerep.ERF_FR_ENZ_hSGK1 is an assay component calculated from the ERF_FR_ENZ_hSGK1 assay. It is designed to measure enzyme activity using a type of enzyme reporter as detected by fluorescence intensity with LANCE technology.Data from the assay component ERF_FR_ENZ_hSGK1 was analyzed at the assay endpoint, ERF_FR_ENZ_hSGK1, in the positive analysis fitting direction relative to DMSO as the negative control and baseline of activity. Using a type of enzyme reporter, loss-of-signal activity can be used to understand changes in enzymatic activity as they relate to gene SGK1. To generalize the intended target to other relatable targets, this assay endpoint is annotated to the kinase intended target family, where the subfamily is serine/threonine kinase.
# SGK (h) is incubated with 8 mM MOPS pH 7.0, 0.2 mM EDTA, 30 uM […], 10 mM MgAcetate and [g- 33P]-ATP (specific activity and concentration as required). The reaction is initiated by the addition of the Mg/ATP mix. After incubation for 40 minutes at room temperature, the reaction is stopped by the addition of phosphoric acid to a concentration of 0.5%. […]
# Sequence of human SGK1 AGC Kinase, SGK1 (gene 6446) (O00141 whole entry, looked up): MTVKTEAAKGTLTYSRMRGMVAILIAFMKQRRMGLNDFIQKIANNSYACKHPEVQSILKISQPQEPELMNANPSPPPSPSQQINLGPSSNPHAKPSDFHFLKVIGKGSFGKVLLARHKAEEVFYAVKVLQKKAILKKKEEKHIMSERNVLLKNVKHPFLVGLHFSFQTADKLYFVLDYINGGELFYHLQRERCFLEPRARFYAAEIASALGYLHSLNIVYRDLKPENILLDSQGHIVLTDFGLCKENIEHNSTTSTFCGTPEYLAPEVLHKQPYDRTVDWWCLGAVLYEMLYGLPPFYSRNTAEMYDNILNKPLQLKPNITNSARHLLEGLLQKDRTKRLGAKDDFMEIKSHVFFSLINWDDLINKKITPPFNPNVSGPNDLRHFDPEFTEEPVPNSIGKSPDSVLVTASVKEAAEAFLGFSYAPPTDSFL
row,SMILES,outcome
1,O=C(/C=C/c1ccc(O)cc1)CC(=O)/C=C/c1ccc(O)cc1,inactive
